{"source": "the OligoGym collection"}
{"molecular_target": "BMPR1B", "assay": "pooled miR-30 sensor sort-seq; sequence = guide strand", "details": "shRNA"}
{"sequence": "TATTACATTCGTTCCTTTCTGT", "sensor-assay potency score (higher = more potent)": 0.878}
{"sequence": "TAGGTCATGATAAGGAAGCTGG", "sensor-assay potency score (higher = more potent)": -0.2}
{"sequence": "TATTGTTGACTGAGTCTTCTGG", "sensor-assay potency score (higher = more potent)": 0.00108}
{"sequence": "TTCACCATCTGAATCTGCTTAG", "sensor-assay potency score (higher = more potent)": -0.315}
{"sequence": "ATTTCTGTCTCTCTGAACCAGC", "sensor-assay potency score (higher = more potent)": -0.623}
{"sequence": "TCGTGAAACAATATCCGTCTGT", "sensor-assay potency score (higher = more potent)": -0.0353}
{"sequence": "TTGATGCACACAATCTCCCTCA", "sensor-assay potency score (higher = more potent)": -0.279}
{"sequence": "TCTGTCTCTCTGAACCAGCTGG", "sensor-assay potency score (higher = more potent)": -0.359}
{"sequence": "TCTGTGATTAGGTACAACTGGG", "sensor-assay potency score (higher = more potent)": 0.0109}
{"sequence": "TCATCCTCTTCTATCATCGTGA", "sensor-assay potency score (higher = more potent)": 0.152}
{"sequence": "TTTTACTTTTCAGATCTCGATG", "sensor-assay potency score (higher = more potent)": -0.74}
{"sequence": "TTCTGTTCAAGCTCTCGTCCAA", "sensor-assay potency score (higher = more potent)": -0.142}
{"sequence": "TTGATCTTCTTTGATGAGGAAT", "sensor-assay potency score (higher = more potent)": -1.13}
{"sequence": "TATTCTTCCACTATACCTCCTG", "sensor-assay potency score (higher = more potent)": 0.554}
{"sequence": "TTGTTGACTGAGTCTTCTGGAC", "sensor-assay potency score (higher = more potent)": -0.721}
{"sequence": "TGATATATTTCTGTCTCTCTGA", "sensor-assay potency score (higher = more potent)": 0.214}
{"sequence": "TTACATTCGTTCCTTTCTGTGC", "sensor-assay potency score (higher = more potent)": -0.864}
{"sequence": "TTGAGTACTAAAGATTTCTGTG", "sensor-assay potency score (higher = more potent)": 0.176}
{"sequence": "TCATCGTGAAACAATATCCGTC", "sensor-assay potency score (higher = more potent)": -0.268}
{"sequence": "TAGGTCTTTATTACATTCGTTC", "sensor-assay potency score (higher = more potent)": -0.881}
{"sequence": "TTTCACCATCTGAATCTGCTTA", "sensor-assay potency score (higher = more potent)": -0.0649}
{"molecular_target": "BOLA1", "assay": "pooled miR-30 sensor sort-seq; sequence = guide strand", "details": "shRNA"}
{"sequence": "TAACATGGAACATCCGGGCTGC", "sensor-assay potency score (higher = more potent)": 0.946}
{"sequence": "TCTCGTTGCGAAGCTCTAGCAC", "sensor-assay potency score (higher = more potent)": -0.674}
{"sequence": "TGGGGGGCTAGTGTCCAGCTGA", "sensor-assay potency score (higher = more potent)": -1.56}
{"sequence": "TGAGAGTTCTCTCTCCACTGGG", "sensor-assay potency score (higher = more potent)": -0.015}
